# Reference: PubChem BioAssay
# Activity calls are given as the source filed them.
# Key:
# [1] = small molecules captured by biotinylated probe aFSTL3 – biochemical, small-molecule microarray, fluorescence 635/667, stem cell growth factor project, primary screen (AID 1064); conditions: higher = more signal;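 note: measures binding of the biotinylated anti-FSTL3 antibody to printed compounds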
# [2] = binders from COS7 lysate, DM2A8 probe, primary screen, torsin A project, cell lysate, small-molecule microarray, fluorescence 635/667 (AID 1065); conditions: higher = more signal, COS7 lysate expressing mutant human TOR1A
# [3] = small molecules captured by biotinylated probe aFGF2 – biochemical, small-molecule microarray, fluorescence 635/667, stem cell growth factor project, primary screen (AID 1067); conditions: higher = more signal;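 note: measures binding of biotinylated aFGF2 protein to printed compounds on slides; z-score merges feature fluorescence and signal-to-noise across triplicate slides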
# [4] = small molecules captured by biotinylated probe aFGF10 – biochemical, small-molecule microarray, fluorescence 635/667, stem cell growth factor project, primary screen (AID 1071); conditions: higher = more signal;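 note: score merges 667 nm spot intensity and signal to noise from triplicate slides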
# [5] = molecular target: Neurogenic locus notch homolog protein 2 (Homo sapiens) (UniProt Q04721); assay: small molecules binding Notch2 protein – biochemical, small-molecule microarray, 635 nm fluorescence, stem cell growth factors, primary screen (AID 1073); conditions: higher = more signal
# Neurogenic locus notch homolog protein 2 (Homo sapiens), sequence (Q04721 whole entry, looked up, canonical isoform): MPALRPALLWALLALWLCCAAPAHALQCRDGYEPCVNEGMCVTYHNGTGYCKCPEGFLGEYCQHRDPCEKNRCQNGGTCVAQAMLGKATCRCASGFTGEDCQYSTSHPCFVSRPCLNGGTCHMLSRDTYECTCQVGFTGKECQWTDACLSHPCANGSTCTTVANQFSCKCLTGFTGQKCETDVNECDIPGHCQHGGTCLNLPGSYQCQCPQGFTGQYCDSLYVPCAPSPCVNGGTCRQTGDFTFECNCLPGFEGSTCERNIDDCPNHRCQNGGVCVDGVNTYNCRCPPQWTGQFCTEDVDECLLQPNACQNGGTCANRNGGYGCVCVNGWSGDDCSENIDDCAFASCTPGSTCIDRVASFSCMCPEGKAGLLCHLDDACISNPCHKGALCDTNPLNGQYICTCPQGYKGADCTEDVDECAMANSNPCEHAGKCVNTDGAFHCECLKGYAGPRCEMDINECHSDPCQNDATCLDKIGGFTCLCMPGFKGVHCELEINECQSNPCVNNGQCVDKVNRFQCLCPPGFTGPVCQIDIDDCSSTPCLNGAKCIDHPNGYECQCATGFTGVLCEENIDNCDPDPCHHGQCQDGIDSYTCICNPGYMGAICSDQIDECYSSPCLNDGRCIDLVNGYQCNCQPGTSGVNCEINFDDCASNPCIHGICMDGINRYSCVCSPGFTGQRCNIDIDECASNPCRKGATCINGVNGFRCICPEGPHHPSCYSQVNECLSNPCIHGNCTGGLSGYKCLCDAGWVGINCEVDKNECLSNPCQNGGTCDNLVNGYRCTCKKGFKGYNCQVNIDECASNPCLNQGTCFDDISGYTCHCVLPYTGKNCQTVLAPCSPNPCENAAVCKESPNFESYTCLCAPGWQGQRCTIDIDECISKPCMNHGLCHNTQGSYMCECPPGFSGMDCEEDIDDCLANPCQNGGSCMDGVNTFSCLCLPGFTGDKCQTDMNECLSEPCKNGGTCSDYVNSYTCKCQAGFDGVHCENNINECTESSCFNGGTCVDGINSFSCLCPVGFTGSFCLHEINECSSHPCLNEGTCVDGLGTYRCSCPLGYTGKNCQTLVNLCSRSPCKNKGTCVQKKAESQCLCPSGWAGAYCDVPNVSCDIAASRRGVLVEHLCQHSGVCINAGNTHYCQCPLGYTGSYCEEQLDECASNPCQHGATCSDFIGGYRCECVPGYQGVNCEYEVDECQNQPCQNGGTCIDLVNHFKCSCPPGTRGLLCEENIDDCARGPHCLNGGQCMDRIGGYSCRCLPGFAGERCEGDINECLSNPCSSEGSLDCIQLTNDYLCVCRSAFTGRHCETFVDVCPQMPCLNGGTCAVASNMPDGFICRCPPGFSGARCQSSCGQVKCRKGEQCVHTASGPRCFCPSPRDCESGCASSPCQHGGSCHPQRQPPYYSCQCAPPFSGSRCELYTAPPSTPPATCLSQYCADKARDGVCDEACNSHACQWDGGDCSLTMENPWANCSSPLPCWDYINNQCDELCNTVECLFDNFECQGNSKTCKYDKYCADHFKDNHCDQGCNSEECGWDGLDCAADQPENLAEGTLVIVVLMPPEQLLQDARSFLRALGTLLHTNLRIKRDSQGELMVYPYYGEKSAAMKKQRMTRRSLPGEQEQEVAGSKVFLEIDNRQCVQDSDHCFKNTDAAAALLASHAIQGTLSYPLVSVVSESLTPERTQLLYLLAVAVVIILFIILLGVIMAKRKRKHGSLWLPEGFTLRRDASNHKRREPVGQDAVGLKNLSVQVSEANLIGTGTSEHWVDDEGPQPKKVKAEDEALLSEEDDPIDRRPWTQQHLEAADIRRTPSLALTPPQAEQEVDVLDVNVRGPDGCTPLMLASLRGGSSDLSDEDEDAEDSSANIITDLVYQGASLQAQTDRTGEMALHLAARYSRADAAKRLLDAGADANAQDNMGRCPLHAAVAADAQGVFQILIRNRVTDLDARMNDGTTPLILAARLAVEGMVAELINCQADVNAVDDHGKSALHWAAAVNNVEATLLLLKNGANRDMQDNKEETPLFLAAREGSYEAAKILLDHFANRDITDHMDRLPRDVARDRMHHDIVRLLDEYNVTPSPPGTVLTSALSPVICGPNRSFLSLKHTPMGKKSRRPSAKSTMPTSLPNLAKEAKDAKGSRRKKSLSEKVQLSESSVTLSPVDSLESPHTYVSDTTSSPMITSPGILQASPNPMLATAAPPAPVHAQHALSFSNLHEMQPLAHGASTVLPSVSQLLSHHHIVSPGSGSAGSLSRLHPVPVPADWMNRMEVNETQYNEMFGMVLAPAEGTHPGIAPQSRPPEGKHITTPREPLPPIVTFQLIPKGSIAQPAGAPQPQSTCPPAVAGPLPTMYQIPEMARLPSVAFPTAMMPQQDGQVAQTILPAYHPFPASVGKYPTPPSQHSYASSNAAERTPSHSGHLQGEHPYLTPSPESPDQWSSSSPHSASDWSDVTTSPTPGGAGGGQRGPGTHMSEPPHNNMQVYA
# [6] = molecular target: Pro-neuregulin-1, membrane-bound isoform (Homo sapiens) (UniProt Q02297); assay: small molecules binding neuregulin-1 protein – biochemical, small-molecule microarray, fluorescence 635/667, psychiatric disease protein project, primary screen (AID 1075); conditions: NRG1 binding, 635 nm fluorescence, higher = more signal;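 note: score combines 667 nm spot fluorescence with signal to noise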
# Pro-neuregulin-1, membrane-bound isoform (Homo sapiens), sequence (Q02297 whole entry, looked up, the tested form may be a part, canonical isoform): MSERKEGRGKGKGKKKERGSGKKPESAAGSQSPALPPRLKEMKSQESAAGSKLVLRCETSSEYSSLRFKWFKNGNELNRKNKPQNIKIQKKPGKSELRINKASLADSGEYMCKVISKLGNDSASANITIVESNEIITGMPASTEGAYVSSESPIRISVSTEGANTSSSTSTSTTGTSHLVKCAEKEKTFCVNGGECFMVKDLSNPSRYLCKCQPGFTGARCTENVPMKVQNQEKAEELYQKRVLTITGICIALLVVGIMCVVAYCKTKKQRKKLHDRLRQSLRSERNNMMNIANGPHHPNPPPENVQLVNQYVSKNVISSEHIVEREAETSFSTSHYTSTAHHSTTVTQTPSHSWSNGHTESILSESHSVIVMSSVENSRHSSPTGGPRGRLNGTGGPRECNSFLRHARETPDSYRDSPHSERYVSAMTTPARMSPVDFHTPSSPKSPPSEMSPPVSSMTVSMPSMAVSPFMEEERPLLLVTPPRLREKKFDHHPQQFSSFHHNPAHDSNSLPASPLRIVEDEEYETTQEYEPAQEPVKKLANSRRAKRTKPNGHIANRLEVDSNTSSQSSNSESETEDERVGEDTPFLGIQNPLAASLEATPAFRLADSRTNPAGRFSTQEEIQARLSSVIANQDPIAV
# [7] = tested on: Neuregulin-1 EGF-like domain; assay: small molecules binding NRG1 EGF domain – biochemical, small-molecule microarray, 635 nm fluorescence, primary screen (AID 1081); conditions: higher = more signal;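 note: binding of the protein to compounds printed on small-molecule microarray slides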
# [8] = FRG1 expression reporter modulators in myotubes – cell-based, C2C12 myotubes, firefly/Renilla luciferase, luminescence, FRG1 inhibition for FSHD, primary screen (AID 1084); conditions: FRG1 promoter luciferase, higher = more signal, called active from +8 up or from −8 down
# [9] = small molecules captured by biotinylated probe aFST – biochemical, small-molecule microarray, fluorescence 635/667, stem cell growth factor project, primary screen (AID 1086); conditions: higher = more signal;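 note: score merges 667 nm fluorescence with signal-to-noise of each printed compound spot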
# [10] = binders of probe aHhip on microarray, primary screen, stem cell growth factor project, biochemical, small-molecule microarray, fluorescence 635/667 (AID 1087); conditions: higher = more signal;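 note: score merges spot fluorescence at 667nm with spot signal to noise ratio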
SMILES,composite z-score [1],composite z-score [2],composite z-score [3],composite z-score [4],composite z-score [5],composite z-score [6],composite z-score [7],z-score [8],composite z-score [9],composite z-score [10]
C#CCN1[C@@H](Cc2ccc(O)cc2)C(=O)O[C@H](Cc2ccccc2)[C@@H]1/C=C/C1CC1,-0.353,0.336,-0.142,0.199,-0.586,-0.37,0.207,-3.33 (inactive),0.0959,-0.279
O=C(NCCN1CCOCC1)[C@@H]1c2ccccc2C(=O)N(Cc2cc(C(F)(F)F)cc(C(F)(F)F)c2)[C@H]1c1ccc(CO)cc1,0.284,0.183,-0.116,-0.214,-1.28,1.27,1.25,0.0006 (inactive),0.0794,-0.0994
CCCCCCCCCCC(O)C1C=CC2C(=O)NC(=O)C2N1Nc1ccc(Cl)cc1Cl (stereo not given),0.133,-1.22,-0.0667,0.159,-0.218,1.02,0.436,1.32 (inactive),0.0804,-0.0237
CCOc1ccc(N2C(=O)CSC2c2cccc([N+](=O)[O-])c2)cc1 (stereo not given),-0.368,-0.113,0.0525,0.839,1.22,1.64,1.29,0.541 (inactive),0.569,-0.199
CC(=CC1CCCCC1)[C@@H](NC(=O)c1cccnc1)c1ccc(-c2ccccc2)cc1,0.365,-0.545,0.0021,-0.25,0.142,0.0657,-0.362,-0.972 (inactive),0.281,-0.194
CC(=O)Nc1cc(Br)ccc1C(=O)NCc1ccccc1,-0.16,-0.0459,0.0213,-0.0284,0.359,0.685,1.23,0.0163 (inactive),-0.0314,-0.226
O=C1C2C=CC(C(O)c3ccc(-c4ccccc4)s3)N(Nc3ccccc3)C2C(=O)N1c1ccccc1 (stereo not given),-0.288,-0.109,0.198,0.44,1.61,2,1.33,-2.89 (inactive),1.62,-0.0618
O=C1NC(=O)C2C1C=CC(C(O)c1ccc(I)cc1)N2Nc1ccccn1 (stereo not given),0.193,0.142,0.0111,-0.0668,0.599,1.71,0.725,0.63 (inactive),-0.0237,-0.0173
COCCOC(=O)N1C(=O)[C@@]2(c3cc(C#CC4=CCCCC4)ccc31)[C@H](C(N)=O)[C@H]1C(=O)O[C@H](c3ccccc3)[C@H](c3ccccc3)N1[C@@H]2c1ccc(O)cc1,-0.0926,0.368,0.0122,0.683,1.28,0.758,1.11,-0.95 (inactive),0.416,0.0623
CN1C(=O)C2C=CC(C(O)c3ccc(F)cc3)N(N(c3ccccc3)c3ccccc3)C2C1=O (stereo not given),0.5,-0.123,-0.0446,0.122,0.822,1.28,1.03,-0.368 (inactive),0.56,-0.107
CC(CO)N1C(=O)[C@@H]2C3C(=O)OCCC/C=C\[C@H]3OC23C=CCN(CCN2CCOCC2)C(=O)[C@@H]13 (stereo not given in full),-0.547,0.163,-0.139,0.38,-0.59,-0.31,0.47,-0.55 (inactive),-0.28,-0.212
COc1cc(CO)cc(I)c1O[C@H]1C=C(C(=O)NCCO)C[C@@H](N(C(=O)c2cc3ccccc3oc2=O)C2CCCCCC2)[C@@H]1O,-0.386,0.419,-0.0935,0.661,0.511,-0.19,-0.52,-0.738 (inactive),-0.0938,0.0646
COC(=O)[C@@]1(CCC(=O)OC(C)(C)C)N=C(c2ccc(OCCCO)cc2)O[C@H]1c1ccccc1,0.579,-0.168,-0.024,-0.0016,0.124,0.916,0.774,0.174 (inactive),-0.164,0.0505
COC(=O)[C@@]1(Cc2ccccc2)[C@H]2c3cc(C(=O)N(C)C)n(Cc4ccc(OC)c(OC)c4)c3C[C@H]2CN1C(=O)c1ccccc1,0.396,0.517,0.487,1.23,1.83,1.62,1.34,0.115 (inactive),1.28,0.66
CCCCC(=C=CC[C@@H](O)c1cccc(OCCO)c1)C[C@@H](O)c1ccccn1,-0.528,0.775,-0.0771,0.702,0.0548,0.23,1.12,1.36 (inactive),0.381,-0.0618
C=CC[C@]1(C(=O)NCc2ccccc2)N=C(c2ccc(OCCCO)cc2)O[C@H]1c1ccccc1CN=[N+]=[N-],0.0143,0.234,0.053,0.505,1.54,1.05,1.11,-2.43 (inactive),1.02,0.0854
CCCC=C(CCC)[C@@H](NC(=O)OCC(C)C)c1ccccc1,1.28,-0.122,0.685,0.444,1.33,-0.111,0.762,2.06 (inactive),2.06,0.152
C=CCNC(=O)[C@H]1[C@@H]2C(=O)O[C@@H](c3ccccc3)[C@@H](c3ccccc3)N2[C@@H](c2ccc(O)cc2)[C@]12C(=O)Nc1ccc(C#CCCO)cc12,-0.107,-1.51,-0.122,-0.0819,-0.697,1.01,0.732,-3.71 (inactive),0.33,-0.0994
COc1ccccc1CN1C(=O)c2ccccc2[C@@]2(Cc3ccccc3N(CCCN(C)C)C2=O)[C@@H]1c1ccc(CO)cc1,-0.302,-0.252,-0.0396,-0.0231,0.137,-0.141,0.0968,0.0544 (inactive),-0.201,-0.0645
COCCOC(=O)N1C(=O)[C@@]2(c3cc(C#CC4(O)CCCCCC4)ccc31)[C@H](C(=O)Nc1nc3ccccc3s1)[C@H]1C(=O)O[C@H](c3ccccc3)[C@H](c3ccccc3)N1[C@@H]2c1ccccc1OCCO,0.184,1.29,-0.0503,0.94,1,1.54,1.29,1.86 (inactive),0.461,-0.0618
[N-]=[N+]=Nc1ccccc1[C@H]1OC(c2ccc(OCCCO)cc2)=N[C@@]1(Cc1ccccc1)C(=O)N1CCOCC1,0.875,0.992,0.184,0.698,1.57,1.84,1.22,-1.6 (inactive),1.52,0.0873
CCCC1(C(=O)OC)C=C2C(=C(c3ccccc3)C(=O)C2C)CN1 (stereo not given),1.43,-0.289,-0.0869,-0.121,0.725,0.768,0.861,2.51 (inactive),0.387,0.154
COCCOC(=O)N1C(=O)[C@@]2(c3cc(C#CC4=CCCCC4)ccc31)[C@H](c1ccc(OCCO)cc1)N1[C@H](c3ccccc3)[C@H](c3ccccc3)OC(=O)[C@H]1[C@@H]2C(=O)N1CCc2cc(OC)c(OC)cc2C1,-0.16,0.36,-0.0242,0.666,1.43,0.395,1.15,-0.211 (inactive),0.596,-0.0994
CC(C)CNC(=O)[C@@]1(Cc2ccccc2I)c2ccccc2C(=O)N(Cc2ccccc2C(F)(F)F)[C@H]1c1ccc(CO)cc1,0.0085,0.0038,-0.118,-0.128,-1.46,0.89,-0.13,0.49 (inactive),-0.374,-0.236
CC(c1ccccc1)C(O)C1C=CC2C(=O)N(C)C(=O)C2N1NC(=O)OC(C)(C)C (stereo not given),0.301,0.518,0.225,0.626,1.21,1.91,1.17,1.89 (inactive),1.14,-0.0645
COC(=O)C(CC#Cc1ccc2c(c1)[C@]1(C(=O)N2)[C@H](c2ccccc2OCCO)N2[C@H](c3ccccc3)[C@H](c3ccccc3)OC(=O)[C@H]2[C@@H]1C(N)=O)C(=O)OC,1.88,0.726,0.255,0.774,0.806,1.69,1.32,-1.84 (inactive),1.84,0.087
[N-]=[N+]=NCc1ccccc1[C@@H]1OC(c2ccc(OCCCO)cc2)=N[C@]1(CCS(=O)(=O)c1ccccc1)C(=O)N1CCCCC1,0.0217,-0.267,0.0714,0.398,1.66,2.13,1.28,-0.0344 (inactive),1.69,-0.26
